# Source: PubChem (National Center for Advancing Translational Sciences (NCATS))
# CtBP-E1A blk = CtBP/E1A binding inhibition; AlphaScreen GST-E1A/His-CtBP binding, 1536-well; stronger effect = lower value; activity change, % (no concentration beside the values); 340,000 tested, 0.49% active; AID 651724; in the data active = activity change below about -65%; inconclusive = mostly about -30% to -63%
#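 AlphaScreen with 125 nM GST-E1A and 125 nM His-CtBP (5X stocks) in Tris pH 8.0, 300 mM NaCl, BSA, Tween 20, TCEP. Compounds preincubated 2 h at 37 deg C, then glutathione donor/nickel acceptor beads added for 1 h at 37 deg C in dark.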
# TDP1 block = blocks human tyrosyl-DNA phosphodiesterase 1 | Q9NUW8 | 350,000 tested, 0.28% active | recombinant TDP1, AlphaScreen DNA substrate cleavage | Potency, µM (doses to about 130 µM), most hits filed as inhibitors; also: nearly all actives have a fitted effect of over 40% in size
#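 Recombinant human Tdp1 (E. coli-expressed, 1 nM final) preincubated with compounds 15 min at room temperature, then 5'-biotin/3'-phosphotyrosine-FITC DNA substrate (15 nM final) added for 5 min. AlphaScreen beads (10 ug/ml final) added 10 min; cleavage lowers signal.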
# Six1-Eya2 inh = inhibitors of human Six1/Eya2 interaction | Q15475+O00167 | activity change, % (test concentration not listed) | AlphaScreen GST-Six1/His-Eya2 binding, biochemical; stronger effect = lower value | 360,000 tested, 0.56% active; in the data active = activity change below about -65%; inconclusive = mostly about -30% to -63%
# Target sequence (O00167 whole entry, looked up): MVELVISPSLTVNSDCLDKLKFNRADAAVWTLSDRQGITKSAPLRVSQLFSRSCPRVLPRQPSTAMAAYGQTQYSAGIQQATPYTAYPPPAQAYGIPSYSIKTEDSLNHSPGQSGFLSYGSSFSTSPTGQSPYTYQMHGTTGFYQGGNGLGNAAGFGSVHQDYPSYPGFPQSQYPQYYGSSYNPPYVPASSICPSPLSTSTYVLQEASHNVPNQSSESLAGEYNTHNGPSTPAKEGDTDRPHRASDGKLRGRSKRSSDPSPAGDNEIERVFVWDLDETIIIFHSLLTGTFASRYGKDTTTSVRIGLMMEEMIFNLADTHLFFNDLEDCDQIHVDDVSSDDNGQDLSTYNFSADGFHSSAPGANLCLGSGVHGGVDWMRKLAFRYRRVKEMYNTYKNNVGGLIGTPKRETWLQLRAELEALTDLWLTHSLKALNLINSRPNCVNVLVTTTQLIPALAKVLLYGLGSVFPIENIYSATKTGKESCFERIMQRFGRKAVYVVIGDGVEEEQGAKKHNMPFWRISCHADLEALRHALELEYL
# Target sequence (Q15475 whole entry, looked up): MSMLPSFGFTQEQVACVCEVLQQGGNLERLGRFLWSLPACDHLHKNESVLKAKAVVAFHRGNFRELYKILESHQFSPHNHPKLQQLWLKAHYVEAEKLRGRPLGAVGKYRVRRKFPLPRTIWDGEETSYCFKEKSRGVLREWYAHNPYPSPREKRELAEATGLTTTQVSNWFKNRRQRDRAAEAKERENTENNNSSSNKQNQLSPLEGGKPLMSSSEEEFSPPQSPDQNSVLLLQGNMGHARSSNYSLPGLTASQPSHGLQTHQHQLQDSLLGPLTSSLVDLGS
#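 AlphaScreen luminescence read after one hour at 37 °C in darkness. Pin-transferred compounds met GST-Six1 and His-Eya2 protein (5X stock 250 nM/500 nM) plus glutathione donor and Ni-chelate acceptor beads (5X, 50 ug/mL).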
# TDP1 cell CPT = DT40-hTDP1 cell growth loss with CPT. AID 686979. chicken DT40 Tdp1-/-;hTDP1 cells + 20 nM CPT, ATP luminescence, 48 h. Potency, µM (top dose mostly 46.2 µM), usual class: inhibitors. 420,000 tested, 12% active; also: nearly all actives have a fitted effect of over 55% in size
#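 Chicken DT40 Tdp1-/- cells complemented with human TDP1, 400 cells/well, exposed to compounds plus 20 nM camptothecin for at least 48 h at 37 C; viability read as ATP content by CellTiter-Glo luminescence.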
# TDP1 cell noCPT = qHTS for Inhibitors of human tyrosyl-DNA phosphodiesterase 1 (TDP1): qHTS in cells in absence of CPT; 420,000 tested, 15% active; DT40 Tdp1-/- hTDP1 cells, no CPT, ATP luminescence, 48 h; AID 686978, 2013; Potency, µM (series often up to 46.2 µM), hits mostly inhibitors; also: nearly all actives have a fitted effect of over 55% in size
#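 Cells were dispensed at 400 per well, compounds added by pin tool, plates incubated ≥48 hr at 37 °C, then CellTiter-Glo added for 30 min at room temperature before luminescence reading. Line: DT40 Tdp1-/- complemented with hTDP1; camptothecin omitted.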
# IL1B secr inh = inflammasome signaling inhibition, IL-1 beta readout; THP-1 LPS/ATP IL-1B secretion, AlphaLISA, 16 h; stronger effect = lower value; activity change, % at 57.5 µM; 360,000 tested, 4.7% active; AID 743279; in the data active = activity change below about -50%; inconclusive = mostly about -30% to -49%
#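 THP-1 cells pretreated 1 hr with compounds (up to 57.5 uM final), then stimulated with LPS (250 ng/mL final) plus ATP (1.25 mM final); secreted IL-1B measured by AlphaLISA after 16 hr, decreased signal indicating inhibition.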
# A number is an active result; 0 = inactive; ? = inconclusive; - = not tested or not shown; [ ] = remark or other dose. Shown are actives, neighbours in structure and some others; about 18% of the full set was active somewhere. Unless noted, calls follow the shape of the dose curve; as a rule, active = well fitted curve in the direction sought with a large enough effect; inconclusive = small, poorly fitted or top-dose-only effect, or another doubt; inactive = no such curve, though single readings can be large; an effect the other way counts as inactive or inconclusive.
SMILES,CtBP-E1A blk,TDP1 block,Six1-Eya2 inh,TDP1 cell CPT,TDP1 cell noCPT,IL1B secr inh
COc1cc(CN2CCC(Cc3ccccc3)CC2)cc(OC)c1OC,0,-,0,?,?,0
c1ccc(N2N=C(c3cccs3)CC2c2ccco2)cc1 (stereo not given),0,-,0,0,0,0
N#C/C(=C\c1ccc(OCc2ccccc2)cc1)C(N)=O,0,0,0,?,23µM,0
O=C(Nc1ccccc1N1CCOCC1)c1cc(=O)[nH]c2ccccc12,-,0,0,?,16.4µM,0
COC(=O)CCN(C(=O)c1c(C)oc2ncnc(N3CCOCC3)c12)c1ccccc1,-,0,-,0,0,-
O=C(NC(=S)Nc1ccccc1N1CCN(C(=O)c2ccccc2)CC1)c1ccccc1F,0,0,0,16µM,18µM,0
CCOc1ccc2nc(NC(=O)CS(=O)(=O)c3ccc(Cl)cc3)sc2c1,-,0,-,?,16µM,-
Cc1ccc(-c2nc3c4ccccc4ccn3c2CC2CCCCC2)cc1,0,-,0,?,0,0
C[C@H](CO)N1C[C@H](C)[C@@H](CN(C)Cc2ccccc2)OCCCC[C@H](C)Oc2ccc(N(C)C)cc2C1=O,0,-,0,0,0,0
CCc1ccc(NC(=O)C2CCCN(S(C)(=O)=O)C2)cc1 (stereo not given),-,0,0,?,?,0
COc1cc2c(cc1OC)CN(C(=O)c1oc3ccccc3c1C)CC2,0,0[0.0935 µM],0,21µM,23µM,0
COc1ccccc1CNS(=O)(=O)c1c(C(=O)N2CCCC2)c(C)n(C)c1C,-,0,0,0,0,0
COc1ccc(OC)c2[nH]c(=O)c(CCNS(=O)(=O)c3ccc(Cl)cc3)cc12,0,0,0,0,0,0
CCc1cccc(C)c1NC(=O)c1nc2ccccc2nc1N1CCCCC1,-,0,-,?,0,-
O=[N+]([O-])c1ccc(-c2nc(C(Cl)Cl)c3ccccc3n2)cc1,0,-,0,0.146µM,0.164µM,0
COc1cccc(C(=O)OCC(=O)NCc2ccc3c(c2)OCO3)c1OC,0,0,0,0,?,0
CCCN(CCC)C(=O)CSc1nc2ccccc2c(=O)n1C1CCCC1,0,0,0,13µM,13µM,0
Cc1ccc(NC(=O)COc2cccnc2[N+](=O)[O-])cc1S(=O)(=O)N1CCCCC1,0,0,0,13µM,21µM,0
CCOc1ccc2nc(Cl)c(C3CC(c4ccc(OC)cc4)=NN3S(C)(=O)=O)cc2c1 (stereo not given),-,0,-,8.2µM,16.4µM,-
COc1ccc(S(=O)(=O)Nc2cc(Sc3ncn[nH]3)c(O)c3ccccc23)cc1,0,0,0,-,-,-
CCCOc1ccccc1C1NC(=O)NC(C)=C1C(=O)OCc1ccccc1 (stereo not given),0,0,0,23µM,?,-71
COCOCCn1cc(CN2CCS(=O)(=O)N(Cc3ccc(-c4ccc(F)cc4)cc3)C(C(C)C)C2=O)nn1 (stereo not given),0,-,0,?,18.4µM,?
CCCCn1c(=N)n(CC(O)COc2ccccc2)c2ccccc21 (stereo not given),0,0,0,11.6µM,11.6µM,?
O=C(Nc1ccc(N2CCOCC2)c(S(=O)(=O)Nc2ccc(Cl)cc2)c1)c1cnccn1,-,0,0,16µM,18µM,0
Cc1ccc(NC(=O)c2cc(S(=O)(=O)NC3CCCCC3)ccc2F)cc1Cl,-,0,-,23µM,21µM,-
SMILES,CtBP-E1A blk,TDP1 block,Six1-Eya2 inh,TDP1 cell CPT,TDP1 cell noCPT,IL1B secr inh
O=C1NC(=S)N/C1=C/c1cccn1-c1ccc([N+](=O)[O-])cc1,0,0,0,0,0,0
Oc1ccc(-c2n[nH]c(=S)n2Cc2ccco2)cc1,0,0,0,0,0,0
CCc1ccc(N2CN(CCc3ccccc3)CNC2=S)cc1,0,0,0,?,29µM,0
Cc1cc(C)c(S(=O)(=O)N2CCCCC2)c(C)c1N(C)S(=O)(=O)c1ccccc1,0,0,0,12µM,?,?
O=C(O)CCNC(=O)OCC1c2ccccc2-c2ccccc21,0,-,0,8.2µM,?,0
CCOC(=O)c1c(S(=O)(=O)N2CCC(C(=O)Nc3ccc(C)cc3C)CC2)c(C)n(C)c1C,-,0,-,0,0,-
Cc1nc(N)sc1-c1csc(Nc2cc(N(C)C)ccc2Cl)n1,?,-,-73,7.3µM,13µM,0
COc1ccccc1-c1nn2c(=O)cc(CN3CCN(C(=O)/C=C/c4ccccc4)CC3)nc2s1,-,0,-,?,23µM,-
Cc1noc(NC(=O)c2ccc(F)cc2)c1C#N,0,0,0,0,?,0
COCCN=c1scc(-c2ccc3c(c2)NC(=O)CO3)n1/N=C(\C)c1ccc(O)cc1,0,0,?,?,?,-60.5
CCC(C)(C(=O)NC1CCCCC1)N(Cc1cccs1)C(=O)CC1NC(=O)NC1=O (stereo not given),0,0,0,0,0,0
O=C(C[C@H]1C(=O)N(CCc2ccccc2)C[C@@H]1Cc1ccccc1)Nc1ccc(Br)cc1,0,-,0,?,?,?
Cc1c(CCNC(=O)c2ccc(C(C)(C)C)cc2)sc2nc(-c3ccc(F)cc3)nn12,-,0,-,15µM,13µM,-
Cc1cc(C)nc(/N=C(\N)Nc2ccc(S(N)(=O)=O)cc2)n1,0,0,0,0,?,0
COc1ccc(Cl)cc1C(=O)Nc1ccc2nc3n(c(=O)c2c1)CCCC3,0,-,0,15µM,18µM,0
O=C(NC(=S)Nc1c(Cl)ccc2nsnc12)c1ccccc1F,0,0,0,0,0,0
Cc1cc(C)cc(NC(=O)Cn2c(-c3cncs3)nc3ccccc32)c1,-,0,-,?,20.6µM,-
O=C1/C(=C/C=C/c2ccco2)SC(=S)N1c1ccc(O)cc1,?,-,?,18µM,?,0
COC(=O)c1sc2ncn(CC(=O)NCCc3ccc(OC)c(OC)c3)c(=O)c2c1C,0,0,0,0,0,0
COc1cccc(CCNc2ncnc3c2nnn3C)c1,-,0,-,?,8.2µM,-
COc1ccc(NS(=O)(=O)c2ccc3nc(COc4ccc5ccccc5c4)[nH]c3c2)cc1,0,0,0,18µM,?,-67
CC(=O)C1CCC2C3CC(O)C4=CC(=O)CCC4(C)C3C(=O)CC12C (stereo not given),0,-,0,0,0,0
CCCCCCCCCC(=O)Nc1cccnc1,-,0,-,-,-,-
CCN(CC)C(=O)COc1ccc(S(=O)(=O)N2CCOCC2)cc1,0,0,0,0,0,0
COc1cc(/C=N/Nc2nc(C)nc3c2cnn3-c2ccccc2)ccc1O,-77,0,-67,2.9µM,2.9µM,-100
